This passage reports INHIBITION results from ChEMBL document CHEMBL4513216, “Probing the Open Global Health Chemical Diversity Library for Multistage-Active Starting Points for Next-Generation Antimalarials” (ACS Infect Dis, 2020).

In all, about 68,000 compounds went through this assay and about 2,700 (4%) showed an effect of 50% or more. The list comes from a sample in which strong results are over-represented; it also holds similar structures and randomly drawn compounds.

The experiment concerns Plasmodium berghei. The experiment can be described thus: Screen against P. berghei liver stage (PbLuc), transformed with Luciferase, at 2uM. Format: functional, HepG2. The conditions noted are these: tested at 2 uM.
In the case of `COCCN(C(=O)c1nc(-c2ccco2)sc1C)C1CC1`, the INHIBITION was -7.16%.
In the case of `CCCN1CCC(c2nc3ccc(NCc4ccccc4)cn3n2)CC1`, the INHIBITION stood at 54.65%.
As for `CN(C)Cc1cn(-c2ccccc2C(=O)NCC2CCCCN2C)cn1` (configuration not stated), the INHIBITION is listed as 87.38%.
To `CN(C)C(=O)CO[C@@H]1CN(Cc2ccccc2)[C@@H]2CCCO[C@@H]21` belongs 52.66%; to `Cc1cccc(N(CC(=O)c2ccccc2)C2=NCCCCC2)c1`, -17.7%.
Regarding `Cc1ccc(C(=O)N2Cc3c(CN4CCCCC4)nn(C)c3C2)cc1C`, the INHIBITION is listed as -15.95%.
On to `CC(C)COCC1CN(Cc2cnn(C)c2)Cc2ncn(C)c21` (configuration not stated), for which the INHIBITION amounted to 79.02%.
For the compound `CC(C)C(=O)NC1CC2(CCN(CC(=O)N(C)C)CC2)c2ccccc21` (configuration not stated), the INHIBITION is recorded as -0.91%.
On to `CC1CCCN(c2ccccc2OCC(=O)NC2CCOCC2)C1` (configuration not stated), for which the INHIBITION stood at 19.59%.
In the case of `CCc1nn(C)c(Cl)c1CN1CCN(c2ccc(C(N)=O)cn2)CC1`, the INHIBITION was 33.16%.
To `CC(C)C(C)(C#N)NC(=O)Cn1cc(I)cn1` (configuration not stated) belongs 64.9%; to `CN(C(=O)Nc1nncs1)C1CCN(c2ccccc2Cl)C1=O` (configuration not stated), 2.06%.
As for `COC(=O)c1cccc(C(=O)NCc2ccco2)n1`, the INHIBITION came to -15.05%.
Consider `COC[C@]1(O)CCN(C(=O)c2ccc(CN(C)C)o2)CC1(C)C`, for which the INHIBITION is 8.88%.
To `c1cncc(-c2nccc(CN3CCCC3)n2)c1` belongs 52.89%.
To `N#Cc1cccc(N2CC3(CCN(C(=O)c4cccnc4)C3)CC2=O)c1` (configuration not stated) belongs 11.72%; to `O=C(Cc1ccc2c(c1)CCO2)N1CCN(c2nccs2)CC1`, -11.34%; to `CC(Cn1cccn1)NCC(=O)NC1(C#N)CCCCC1` (configuration not stated), 51.14%.
For `CC(=O)N1CCC(C(=O)NCCN2CCCCC2)CC1`, the INHIBITION was 18.97%.
On to `O=C(C1CC(F)(F)C1)N1C[C@@H]2CN(CC3CC3)CCO[C@@H]2C1`, for which the INHIBITION is given as -14.21%.
With `CNC(=O)C1=NOC2(CCN(Cc3nccs3)C2)C1` (configuration not stated), the INHIBITION is 5.9%.
With `COC(=O)CNC(=O)C12CCC(=O)N1c1cc(Cl)ccc1S2` (configuration not stated), the INHIBITION is reported as 48.21%.
Regarding `CCc1nc(C)c(-c2nccn2CC2CC(=O)N(CC)C2)[nH]1` (configuration not stated), the INHIBITION was -5.65%.
For `COC(=O)Cn1c(=O)[nH]c2cn(-c3ccc(F)cc3)c(=O)n21` the value was -3.97%; for `Cc1nc(CCNC(=O)NC2CCCc3c2cnn3CCO)cs1` (configuration not stated), -47.76%.
As to `NC(=O)c1csc(N2CCCC(c3nc4ccccc4[nH]3)C2)n1` (configuration not stated), the INHIBITION amounted to -41.06%.
Regarding `O=C(c1ccc2c(c1)OCO2)N1CCCC(Nc2ccc(F)cc2)C1` (configuration not stated), the INHIBITION is 47.67%.
For `O=C([C@H]1CCCO1)N1CCC2(CC1)C(=O)N(CC1CC1)c1ccccc12` the value was 58.95%; for `CC(CNC(=O)c1cnccn1)Oc1cccc(Br)c1` (configuration not stated), 30.75%.
Turning to `O=C(Cn1cc(C(=O)O)cn1)Nc1c(Cl)cccc1Cl`, the INHIBITION turned out to be 6.26%.
For `CC(C)c1n[nH]c(C2CN(C(=O)CCc3cscn3)CCO2)n1` (configuration not stated), the INHIBITION worked out at 53.33%.
In the case of `CSc1ccc(C)c(C(=O)N2CCCC(n3cncn3)C2)c1` (configuration not stated), the INHIBITION stood at -1.88%.
As to `c1ccc2nc(CN3CCCC3c3noc(C4CC4)n3)ccc2c1` (configuration not stated), the INHIBITION came out at 0.74%.
Regarding `O=C(c1cc(C2CC2)[nH]n1)N1CCN(Cc2ccccc2)CC1`, the INHIBITION was found to be 5.52%.
Take `Cn1cc(CN(CC2(O)CCNC2)C2CCCCC2)cn1` (configuration not stated): the INHIBITION came out at 60.64%.
For `COCC(=O)N1CCO[C@H]2[C@H](OC)CC[C@@H]21`, the INHIBITION worked out at 7.86%.
For `CNC(=O)C(C)NC(=O)c1cc(COc2ccc(OC)cc2Cl)[nH]n1` (configuration not stated) the value was 55.36%.
Regarding `CN(Cc1ccco1)C[C@H]1OC[C@@H]2CCN(Cc3ccsc3)C[C@@H]21`, the INHIBITION is on record as 22.89%.
For `CCCNC(=O)c1cc(C2CCCN(Cc3ccccn3)C2)no1` (configuration not stated), the INHIBITION was found to be 72.41%.
Regarding `O=C1CCC2(CCCN(CCc3ccccc3)C2)N1Cc1cccnc1` (configuration not stated), the INHIBITION is 42.18%.
Take `CCN1CC2(CCN(CC3CCCO3)CC2)OC1=O` (configuration not stated): the INHIBITION amounted to 6.85%.
On to `O=C1COC2(CCN(Cc3cccnc3)CC2)CN1`, for which the INHIBITION is recorded as 11.87%.
`Cc1nc(NC(=O)c2nn(-c3ccc(F)cc3C)cc2O)n[nH]1`: the INHIBITION is 2.82%.
In the case of `Cc1csc(N2CCCN(C(=O)c3c(C)oc(C)c3C)CC2)n1`, the INHIBITION worked out at -1.5%.
With `CCN(CC)Cc1cc(C(=O)N2CCC3(CCN(C)CC3)C2)c(C)o1`, the INHIBITION is -14.17%.
For `CCN1CCC2(CCC1=O)CN(c1cnc3ccccc3n1)CCN2C` (configuration not stated), the INHIBITION was -40.52%.
Take `Fc1cccc(N2CCc3ncnc(N4CCOCC4)c3CC2)c1`: the INHIBITION is on record as -7.49%.
For `Cc1nc(C2(O)CCCNCC2)sc1CCOc1ccc(Cl)cc1` (configuration not stated) the value was 25.23%; for `Cc1cc(Cn2cc(C(C)Cc3ccc4c(c3)OCO4)nn2)n[nH]1` (configuration not stated), 49.88%; for `C[C@@H]1CN(C(=O)CCc2nncn2C)C[C@@]1(O)C1CCC1`, 52.08%.
Turning to `COc1ccccc1CC(=O)N1CCC(NCc2c[nH]nc2C)CC1`, the INHIBITION is listed as -14.17%.
Turning to `COc1c(C2CCCN2CC(=O)N(C)Cc2ccco2)c(C)nn1C` (configuration not stated), the INHIBITION is recorded as 5.39%.
Consider `CCn1c(C2CCN(C(=O)c3cc(CC(C)C)on3)CC2)nn(C)c1=O`, for which the INHIBITION is on record as -5.44%.
Consider `Cc1noc(C)c1CN1CCC(c2nc3cc(Cl)ccc3o2)CC1`, for which the INHIBITION was 32.43%.
As to `Cc1nc(CN(C)C2CCN(CCn3cc(C#N)cn3)C2)no1` (configuration not stated), the INHIBITION was -27.5%.
With `Cc1cnn(CC2CCCN2c2ncnc3ccsc23)c1` (configuration not stated), the INHIBITION was 53.33%.
Consider `Cc1ccc2cc(C3(O)CCN(C)CC3)ccc2n1`, for which the INHIBITION was 8.88%.
As for `Cc1nc(CN2CCCC(NCc3cccc4ccccc34)C2)no1` (configuration not stated), the INHIBITION is listed as 29.54%.
To `CC(C)(CO)CCCNC(=O)NC1(c2ccccc2F)CC1` belongs -3.66%; to `O[C@@H]1CN(Cc2cnccn2)C[C@H]1Oc1ccccc1`, 26.14%.
For the compound `COCCN(CCOC)c1ncc(C#N)cc1Cl`, the INHIBITION is on record as 1.42%.
To `CC(C)n1cnnc1CN(C)Cc1ccoc1` belongs 33.78%; to `Cc1cccc(CN(Cc2ccccn2)Cc2ncc(C(C)(C)C)o2)c1`, 43.44%; to `CN(Cc1cccc(F)c1)C(=O)CN1CCCCC1Cn1cncn1` (configuration not stated), 3.3%.
`CNC(=O)c1nc(CN2CCOC(C(F)(F)F)C2)no1` (configuration not stated): the INHIBITION turned out to be 65.76%.
Regarding `CN(Cc1ncnn1C)c1ccnc(Cc2ccccc2)n1`, the INHIBITION is listed as 26.49%.
With `CC1CCN(C(=O)[C@@H]2C[C@H]3OCC[C@H]3N(Cc3ccoc3)C2)CC1`, the INHIBITION worked out at 23.1%.
As for `Cc1cc(C)nc(N2CCC(CNC(=O)c3cnccn3)CC2)n1`, the INHIBITION is 95.75%.
Turning to `COc1ccc(OCc2cc(C(=O)N3CCSCC3)n[nH]2)c(Cl)c1`, the INHIBITION worked out at 8.48%.
For the compound `Nc1nc2c(c(N3CCCC(OCc4ccccn4)C3)n1)CCNCC2` (configuration not stated), the INHIBITION was -24.7%.
On to `CCCn1nc2c(cc1=O)CN(Cc1c(C)noc1C)CC2`, for which the INHIBITION amounted to 44.37%.
To `CC(NC(=O)CCc1nc(C(C)(C)C)no1)c1nnc2n1CCC2` (configuration not stated) belongs 64.2%; to `COc1cc(OC)c(CNC(=O)NCC(=O)N2CCCC2)c(OC)c1`, -19.51%; to `COc1cc(C2(C(=O)NCCn3ccnc3)CCCC2)ccc1C`, -64.32%.
In the case of `CC(C)CN1CC[C@@H]2[C@H](CC1)N(C(=O)c1ccccc1)CCS2(=O)=O`, the INHIBITION is on record as -1.31%.
Consider `CCc1nnc(C(C)N2CCN(CCC(=O)NC3CC3)CC2)o1` (configuration not stated), for which the INHIBITION stood at 35.61%.
`Cc1noc(C)c1-c1cncc(C2CCCN2Cc2c[nH]cn2)n1` (configuration not stated): the INHIBITION is 28.23%.
For `CS(=O)(=O)c1ccc(C(=O)NCCNc2ncccn2)cc1` the value was 35.65%.
Take `CN(C)CCCC(=O)NC1CC(C)(C)Cc2nc(C(C)(C)C)ncc21` (configuration not stated): the INHIBITION is reported as 35.56%.
Consider `CN(Cc1cn2c(n1)CN(CC1CCOC1)CC2)Cc1ccco1` (configuration not stated), for which the INHIBITION was -0.38%.
Regarding `O=C(c1ccnn1COc1ccc(Cl)cc1)N1CCOCC1`, the INHIBITION worked out at 8.56%.
As to `O=C(c1ccc[nH]1)N1CCCC2(CCN(c3ccsc3)C2=O)C1` (configuration not stated), the INHIBITION is reported as 26.92%.
`O=C(Nc1ccc(F)cc1)N(CCC(F)(F)F)C[C@H](O)CO`: the INHIBITION is reported as 5%.
As for `COc1ccc(C(C)NCc2c[nH]nc2C)cc1OC` (configuration not stated), the INHIBITION turned out to be 66.4%.
On to `CC[C@@H](CO)NC(=O)c1coc(COc2ccc3sc(C)nc3c2)n1`, for which the INHIBITION is -10.58%.
To `Cc1nn(C)c2sc(C(=O)N3CCCC(n4ccnc4C)C3)cc12` (configuration not stated) belongs 51.49%; to `CC(=O)NC(C(=O)N(C)Cc1nnc2n1CCC2)C(C)C` (configuration not stated), -63.33%.
Regarding `COc1ccc(C(=O)C2CCCN(c3cc(N)ncn3)C2)c(C)c1` (configuration not stated), the INHIBITION is listed as 16.32%.
Regarding `CCc1nc(CC(=O)N2CCC(C(=O)N(CC)CC)CC2)cs1`, the INHIBITION was -6.37%.
On to `CC1COCCN1C(=O)c1cnccn1` (configuration not stated), for which the INHIBITION came to -108.55%.
`CN(C)c1cc(CNc2cncc(-n3cccn3)n2)ccn1`: the INHIBITION came out at -15.92%.
With `CN(C)C[C@H]1C[C@@H]2CN(C(=O)c3ccco3)C[C@@H]2O1`, the INHIBITION was 10.49%.
Turning to `CC(C)c1cccc(-n2cc(O)c(C(=O)O)n2)c1`, the INHIBITION turned out to be 50.61%.
With `Cc1cc(NC(=O)CN2CCC(N(C)Cc3ncc(C)o3)C2)n(C)n1` (configuration not stated), the INHIBITION came to 57.11%.
`COc1ncccc1CNCc1c(C(C)C)nn(C)c1N(C)C`: the INHIBITION is on record as 43.28%.
As to `CC1CN(Cc2nnsc2Cl)CCN1c1nccs1` (configuration not stated), the INHIBITION is on record as 24.82%.
`O=C1CC2(CCSC2)C(=O)N1Cc1coc(-c2ccc(F)cc2)n1` (configuration not stated): the INHIBITION is -12.34%.
To `Cc1c(C2CCOC(C)(C)C2)nc(N)c(C#N)c1-c1ccc(O)cc1` (configuration not stated) belongs -11.34%; to `CSCCC(C)(O)CNS(=O)(=O)Cc1cccc(C)c1` (configuration not stated), -40.82%; to `CCN(CC)S(=O)(=O)N(CC)Cc1ccc2c(c1)OCCO2`, -3.05%.
To `O=C(NCCc1ccc(Cl)s1)NCc1nnc2n1CCCC2` belongs -19.35%.
On to `COc1ccc(NCCC(=O)NCc2cccnc2N(C)C)cc1`, for which the INHIBITION is on record as 35.54%.
